The results in this text go back to PubChem BioAssay (EPA / NIEHS).

The structures appear in SMILES notation. Several values for one entry are separate records, joined by “and”; a condition that tells them apart may be missing. Equal entries are not always repeated. More than one record can exist for a structure, and the calls need not agree. Activity calls are given as the source filed them. Rule for the calls: active = hit-call score of the fitted dose curve at least 0.9, where 1 is the maximum; inactive = score below 0.9.

Read-out in assay [1]: Human Leukocyte Antigen - DR isotype (HLADR), HLA-DRA (gene 3122)
The assay is described as follows: BSK_BE3C_HLADR: BioMAP Diversity Plus: BE3C Assay for Human Leukocyte Antigen - DR isotype (HLADR) Biomarker Activity (AID 2283032). To be noted: primary human bronchial epithelial cells; actives raise or lower the signal. An outline of the steps: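 BioMAP BE3C format: human bronchial epithelium, 24 h compound treatment, ELISA detection of HLA-DR, with bidirectional analysis relative to DMSO.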

Read-out in assay [2]: Vascular cell adhesion molecule 1 (VCAM1), VCAM1 (gene 7412)
The assay is described as follows: BSK_4H_VCAM1: BioMAP Diversity Plus: 4H Assay for Vascular cell adhesion molecule 1 (VCAM1) Biomarker Activity (AID 2283033).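 For outcome: cell-surface VCAM-1 protein measured by ELISA.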 To be noted: primary human endothelial cells (HUVEC); actives raise or lower the signal. An outline of the steps:
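In this human endothelial (HUVEC) system, biomarker ELISA was run 24 h after compound addition, and total protein in parallel wells was assessed by SRB at 560 nm; DMSO served as negative control.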

Read-out in assay [3]: Interferon-gamma inducible Protein 10 (IP10), CXCL10 (gene 3627)
The assay is described as follows: BSK_BE3C_IP10: BioMAP Diversity Plus: BE3C Assay for Interferon-gamma inducible Protein 10 (IP10) Biomarker Activity (AID 2283034). To be noted: primary human bronchial epithelial cells; actives raise or lower the signal. An outline of the steps: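 BE3C cells (human bronchial epithelial, primary); 24 h exposure; ELISA for IP-10; DMSO-referenced bidirectional fit.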

Read-out in assay [4]: Monokine induced gamma interferon (MIG), CXCL9 (gene 4283)
The assay is described as follows: BSK_BE3C_MIG: BioMAP Diversity Plus: BE3C Assay for Monokine induced gamma interferon (MIG) Biomarker Activity (AID 2283035).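 For outcome: MIG protein measured by ELISA in BE3C cultures after 24 h of dosing.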 Conditions: primary human bronchial epithelial cells; actives raise or lower the signal. An outline of the steps: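 ELISA quantified MIG after 24 h exposure of primary bronchial epithelial cultures, analysed in both directions relative to DMSO. Cytotoxicity tracked in parallel cultures by sulforhodamine B staining.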

Read-out in assay [5]: Transforming growth factor beta 1 (TGFb1), TGFB1 (gene 7040)
The assay is described as follows: BSK_BE3C_TGFb1: BioMAP Diversity Plus: BE3C Assay for Transforming growth factor beta 1 (TGFb1) Biomarker Activity (AID 2283036;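 for outcome: TGF-b1 protein level measured by ELISA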). Conditions: primary human bronchial epithelial cells; actives raise or lower the signal. An outline of the steps:
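TGF-b1 measured via ELISA, 24 h after chemical dosing of human bronchial epithelial cells (BE3C). Overt cytotoxicity assessed in parallel by SRB (0.1%, TCA-fixed, 560 nm); analysis bidirectional relative to DMSO.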

Read-out in assay [6]: Plasminogen activator inhibitor-1 (PAI1), SERPINE1 (gene 5054)
The experiment in a line: BSK_BE3C_PAI1: BioMAP Diversity Plus: BE3C Assay for Plasminogen activator inhibitor-1 (PAI1) Biomarker Activity (AID 2283037). To be noted: primary human bronchial epithelial cells; actives raise or lower the signal. An outline of the steps: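 In this multiplexed primary-cell system, bronchial epithelial cells receive test chemical and are sampled at 24 h. PAI-1 is read by ELISA, with DMSO serving as negative control for bidirectional fitting.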

Read-out in assay [7]: urokinase plasminogen activator (uPA), PLAU (gene 5328)
The experiment in a line: BSK_BE3C_uPA: BioMAP Diversity Plus: BE3C Assay for urokinase plasminogen activator (uPA) Biomarker Activity (AID 2283038).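 For outcome: uPA protein level quantified by ELISA in cell cultures; uPA read one day after compound addition.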 Conditions: primary human bronchial epithelial cells; actives raise or lower the signal. In short, it runs like this:
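Measured by ELISA: uPA from human primary bronchial epithelial cells 24 h after chemical treatment. Values derive from bidirectional curve fitting with DMSO serving as negative control. Total protein by SRB staining in parallel wells flagged overt cytotoxicity.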

Read-out in assay [8]: Urokinase-type plasminogen activator receptor (uPAR), PLAUR (gene 5329)
The experiment in a line: BSK_BE3C_uPAR: BioMAP Diversity Plus: BE3C Assay for Urokinase-type plasminogen activator receptor (uPAR) Biomarker Activity (AID 2283039).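 For outcome: uPAR protein level measured by ELISA on the cells; cells exposed to compound for one day before measurement.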 To be noted: primary human bronchial epithelial cells; actives raise or lower the signal. In short, it runs like this: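 Chemically treated human bronchial epithelial cells (lung primary) are assayed for uPAR by ELISA after 24 h, with data fitted in both directions using DMSO as negative control.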

Read-out in assay [9]: Interleukin-6 (IL6), IL6 (gene 3569)
The assay is described as follows: BSK_CASM3C_IL6: BioMAP Diversity Plus: CASM3C Assay for Interleukin-6 (IL6) Biomarker Activity for (AID 2283040). Conditions: primary human coronary artery smooth muscle cells; actives raise or lower the signal.

Read-out in assay [10]: Tissue plasminogen activator (tPA), PLAT (gene 5327)
The assay is described as follows: BSK_BE3C_tPA: BioMAP Diversity Plus: BE3C Assay for Tissue plasminogen activator (tPA) Biomarker Activity (AID 2283041).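 For outcome: tPA level quantified by ELISA one day after compound addition.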 Conditions: primary human bronchial epithelial cells; actives raise or lower the signal. An outline of the steps: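 Using human lung primary bronchial epithelial cells, tPA was measured by ELISA 24 h after dosing; data fitted relative to DMSO.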

Read-out in assay [11]: Interleukin-8 (IL8), CXCL8 (gene 3576)
The experiment in a line: BSK_CASM3C_IL8: BioMAP Diversity Plus: CASM3C Assay for Interleukin-8 (IL8) Biomarker Activity (AID 2283042).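 Note: IL-8 protein level quantified by ELISA.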 To be noted: primary human coronary artery smooth muscle cells; actives raise or lower the signal.

Read-out in assay [12]: Human Leukocyte Antigen - DR isotype (HLADR), HLA-DRA (gene 3122)
The assay is described as follows: BSK_CASM3C_HLADR: BioMAP Diversity Plus: CASM3C Assay for Human Leukocyte Antigen - DR isotype (HLADR) Biomarker Activity (AID 2283043).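 Note: cell-surface HLA-DR protein level quantified by ELISA.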 To be noted: primary human coronary artery smooth muscle cells; actives raise or lower the signal.

Read-out in assay [13]: Macrophage colony-stimulating factor (MCSF), CSF1 (gene 1435)
The assay is described as follows: BSK_CASM3C_MCSF: BioMAP Diversity Plus: CASM3C Assay for Macrophage colony-stimulating factor (MCSF) Biomarker Activity (AID 2283044).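 Note: M-CSF protein amount quantified by ELISA after 24 h exposure.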 Conditions: primary human coronary artery smooth muscle cells; actives raise or lower the signal.

Read-out in assay [14]: Low-density lipoprotein receptor (LDLR), LDLR (gene 3949)
The assay is described as follows: BSK_CASM3C_LDLR: BioMAP Diversity Plus: CASM3C Assay for Low-density lipoprotein receptor (LDLR) Biomarker Activity (AID 2283045).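 Note: LDLR protein level on the cell surface quantified by ELISA.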 To be noted: primary human coronary artery smooth muscle cells; actives raise or lower the signal.

Read-out in assay [15]: Monocyte Chemoattractant Protein-1 (MCP1), CCL2 (gene 6347)
The experiment in a line: BSK_CASM3C_MCP1: BioMAP Diversity Plus: CASM3C Assay for Monocyte Chemoattractant Protein-1 (MCP1) Biomarker Activity (AID 2283046).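 Note: MCP-1 level quantified by ELISA 24 h after dosing.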 Conditions: primary human coronary artery smooth muscle cells; actives raise or lower the signal.

A short description of assay [16]: BSK_CASM3C_Proliferation: Cell Proliferation Assessment in the BioMAP Diversity Plus: CASM3C Assay (AID 2283047).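 Note: sulforhodamine B total protein stain as relative cell number at 560 nm; sub-confluent cells exposed 48 h before staining; fitted both ways against DMSO so gain or loss of cell number.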 To be noted: primary human coronary artery smooth muscle cells.
Read-out in assay [17]: Monokine induced gamma interferon (MIG), CXCL9 (gene 4283)
The experiment in a line: BSK_CASM3C_MIG: BioMAP Diversity Plus: CASM3C Assay for Monokine induced gamma interferon (MIG) Biomarker Activity (AID 2283048).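 Note: MIG protein level measured by ELISA.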 Conditions: primary human coronary artery smooth muscle cells; actives raise or lower the signal.

Read-out in assay [18]: serum amyloid A (SAA), SAA1 (gene 6288)
The assay is described as follows: BSK_CASM3C_SAA: BioMAP Diversity Plus: CASM3C Assay for serum amyloid A (SAA) Biomarker Activity (AID 2283049).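 Note: SAA protein level quantified by ELISA.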 Conditions: primary human coronary artery smooth muscle cells; actives raise or lower the signal.

Assay [19] is described as follows: BSK_CASM3C_SRB: Viability Assessment in the BioMAP Diversity Plus: CASM3C Assay (AID 2283050).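 Note: total protein by SRB staining as cytotoxicity measure in parallel cultures.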 Conditions: primary human coronary artery smooth muscle cells.
Read-out in assay [20]: Thrombomodulin, THBD (gene 7056)
The assay is described as follows: BSK_CASM3C_Thrombomodulin: BioMAP Diversity Plus: CASM3C Assay for Thrombomodulin Biomarker Activity (AID 2283051).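 Note: thrombomodulin protein level measured by ELISA 24 h after dosing.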 Conditions: primary human coronary artery smooth muscle cells; actives raise or lower the signal.

On to `C[C@@H]1C[C@H]2[C@@H]3CCC4=CC(=O)C=C[C@]4(C)[C@@]3(F)[C@@H](O)C[C@]2(C)[C@@]1(O)C(=O)COP(=O)(O)O`, for which the result in [1], in [2], in assay [3], in assay [4], in [5] and in assay [6] was inactive. Also, the result in assay [7], in assay [8], in [10], in [12], in assay [14] and in assay [16] was inactive. Also, the outcome in [17], in [19] and in assay [20] was inactive. Besides, the concentration at half-maximal activity (AC50) is 0.763 µM (active) in assay [6]; 158 nM (active) and 1.34 µM (active) and 690 nM (active) in assay [9]; 478 nM (active) and 416 nM (active) in assay [10]; 176 nM (active) and 1.04 µM (active) and 101 nM (active) in assay [11]; 29.4 nM (active) and 113 nM (active) and 217 nM (active) in [13]; 141 nM (active) and 1.58 µM (active) and 720 nM (active) in assay [15]. Further, the AC50 in assay [16] was 0.163 µM (active); in assay [18], 54.4 nM (active) and 105 nM (active) and 155 nM (active); in [20], 29.4 nM (active) and 100 nM (active).

On to `CC(C)(C)c1cc(C(C)(C)C)c(O)c(C(C)(C)C)c1`, for which the outcome in assay [1], in assay [2], in assay [3], in assay [4], in assay [5] and in assay [6] was inactive. The result in [8], in assay [9], in [10], in [11], in assay [12] and in assay [13] was inactive. Further, the outcome in assay [15], in assay [16], in [17], in [18] and in assay [19] was inactive. The concentration at half-maximal activity (AC50) in [7] was 5.06 µM (active); in assay [14], 11.8 µM (active); in [20], 6.88 µM (active).

For the compound `CCCOc1sc(C(=O)N2CCC(c3cc(CN)ccc3F)CC2)c(C)c1Br`, the AC50 in assay [1] is 7.9 µM (active); in assay [2] it was 8.01 µM (active); in assay [3], 9.51 µM (active); in assay [4], 10.2 µM (active); in [5] it was 6.71 µM (active); in assay [6], 9.91 µM (active). For the same compound, the half-maximal activity concentration (AC50) in assay [7] was 5.88 µM (active); in assay [8], 7.36 µM (active); in assay [9], 27.4 µM (active); in assay [10] it was 5.19 µM (active); in assay [11], 15.4 µM (active); in assay [12], 4.87 µM (active). Moreover, the AC50 is 9.62 µM (active) in [13]; 27.1 µM (active) in [14]; 17.5 µM (active) in assay [15]; 7.94 µM (active) in [16]; 27.8 µM (active) in [17]; 11.9 µM (active) in assay [18]. Moreover, the AC50 in assay [19] is 12.9 µM (active); in assay [20], 32.6 µM (active).

For `OC1CCC(C2CCCCC2)CC1` (centres undefined), the result in assay [1], in [2], in assay [3], in assay [4], in [5] and in assay [6] was inactive. The result in assay [7], in assay [8], in assay [9], in [10], in [11] and in [12] was inactive. In addition, the result in [13], in assay [14], in assay [15], in [16], in [17] and in [18] was inactive. The outcome in assay [19] and in assay [20] was inactive.

Regarding `CN1CCC[C@H]1c1cccnc1`, the result in [1], in assay [2], in assay [3], in assay [4], in assay [5] and in assay [6] was inactive. The outcome in assay [7], in [8], in assay [9], in assay [10], in assay [11] and in [12] was inactive. Moreover, the outcome in assay [13], in [14], in assay [15], in assay [16], in assay [17] and in assay [18] was inactive. Besides, the result in assay [19] and in assay [20] was inactive.
